Screening data (PubChem)
Only some compounds are listed: those with a hit (about 16% of all), similar ones and a draw of the others.
TDP1 cell noCPT: qHTS for Inhibitors of human tyrosyl-DNA phosphodiesterase 1 (TDP1): qHTS in cells in absence of CPT; Potency, µM (highest dose often 46.2 µM), inactives show at the top dose activity change, negative = growth inhibition, usual class: inhibitors; 15% of 420,000 active; AID 686978, 2013; DT40 Tdp1-/- hTDP1 cells, no CPT, ATP luminescence, 48 h; note: potency is the fitted concentration of half-maximal effect; % is set by controls: 0 for no effect and ±100 for the full control effect; nearly all actives have a fitted effect of over 55% in size
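Readout: luminescence from CellTiter-Glo after 30 min in the dark at RT. Cells: DT40 Tdp1-/- with stable hTDP1, 400/well. Exposure: compounds alone, ≥48 hr, 37 °C.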
miR-21 reporter: qHTS Assay for Modulators of miRNAs and/orActivators of miR-21. Potency, µM (top dose mostly 38.3 µM), for inactives: at the highest dose activity change, positive = activation, most hits filed as activators. HeLa miR-21 FLuc reporter, luciferase, 48 h. 340,000 tested, under 10 active. AID 2288, 2010;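 note: % of control where 0% means no effect; miR-21 action dims this reporter so a rising signal means less miR-21 action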
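Compounds were titrated across several concentrations (up to approximately 40 uM) and incubated 48 hours with HeLa miR-21-FLuc reporter cells (miR-21 target sequence downstream of FLuc, endogenous miR-21). Readout was firefly luciferase luminescence after lytic detection reagent.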
uPA surface inh: qHTS for Inhibitors of Cell Surface uPA Generation. cell surface uPA generation assay, qHTS. Potency, µM (highest dose often 38.3 µM), inactives show top-dose activity change, negative = inhibition, hits mostly inhibitors. 0.31% of 330,000 active; active = well fitted inhibition curve with a large enough effect; inconclusive = small, poorly fitted or top-dose-only effect; inactive = no such curve, though single readings can be large or run the other way; tested in mouse RAW 264.7 cells; note: potency is the fitted concentration of half-maximal effect; % is set by controls: 0 for no effect and ±100 for the full control effect; nearly all actives have a fitted effect of over 55% in size
TDP1 block: qHTS Assay for Inhibitors of Tyrosyl-DNA Phosphodiesterase (TDP1); recombinant TDP1, AlphaScreen DNA substrate cleavage; 0.28% of 350,000 active; Tyrosyl-DNA phosphodiesterase 1 (Homo sapiens), Q9NUW8; Potency, µM (top dose mostly 130 µM), inactives show at the highest dose activity change, negative = inhibition, most hits filed as inhibitors; AID 485290, 2010; note: potency is the fitted concentration of half-maximal effect; % is set by controls: 0 for no effect and ±100 for the full control effect; nearly all actives have a fitted effect of over 40% in size
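Tdp1 1 nM final; 15 min RT w/ cpd; substrate 15 nM, 5 min; beads 10 ug/ml, 10 min; AlphaScreen read. Neg ctrl: no enzyme.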
DT40 TDP1 CPT: qHTS for Inhibitors of human tyrosyl-DNA phosphodiesterase 1 (TDP1): qHTS in cells in presence of CPT; chicken DT40 Tdp1-/-;hTDP1 cells + 20 nM CPT, ATP luminescence, 48 h; 12% of 420,000 active; Potency, µM (top dose mostly 46.2 µM), for the others: at the top dose activity change, negative = growth inhibition, most hits filed as inhibitors; AID 686979, 2013; note: potency is the fitted concentration of half-maximal effect; % is set by controls: 0 for no effect and ±100 for the full control effect; nearly all actives have a fitted effect of over 55% in size
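Cell growth measured by CellTiter-Glo luminescence after a minimum 48 h, 37 C compound exposure with 20 nM CPT in Tdp1-knockout DT40 cells stably expressing hTDP1, seeded 400/well; qHTS titration format.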
Numbers without * were called inactive; [ ] = dose if it differs, or a comment. Unless noted, calls come from the whole dose curve; as a rule, active = well fitted curve in the direction sought with a large enough effect; inconclusive = small, poorly fitted or top-dose-only effect, or another doubt; inactive = no such curve, though single readings can be large; an effect the other way counts as inactive or inconclusive.

What do the screens show for `CCN(Cc1ccccc1)C(=O)c1cccc(S(=O)(=O)N2CCN(Cc3ccccc3)CC2)c1`?
TDP1 cell noCPT: 26µM*; uPA surface inh: -20%; DT40 TDP1 CPT: 16µM*

How did O=C(/C=C/c1ccc(O)cc1)c1ccc(NC2=C(N3CCCCC3)C(=O)c3ccccc3C2=O)cc1 do in these assays?
TDP1 cell noCPT: 1.6µM*; miR-21 reporter: 16%; uPA surface inh: -5%; TDP1 block: 11%; DT40 TDP1 CPT: 1.3µM*

What do the screens show for `COc1ccccc1N1CCN(S(=O)(=O)CCNC(=O)COc2ccc(C(C)C)cc2)CC1`?
TDP1 cell noCPT: 16µM*; miR-21 reporter: 15%; TDP1 block: 9%; DT40 TDP1 CPT: inconclusive

Results for COC(=O)c1ccc(NC(=O)c2c(C(=O)Nc3ccccc3)sc3nc(C)cc(=O)n23)cc1 ?
TDP1 cell noCPT: 0%; miR-21 reporter: 0%; uPA surface inh: 7%; TDP1 block: -1%; DT40 TDP1 CPT: -4%

How did O=C(Cc1cccc2ccccc12)N/N=C/c1ccc(Sc2cccc3cccnc23)o1 do in these assays?
miR-21 reporter: -3%; TDP1 block: 1%

Results for CN1C[C@@H]2[C@@H]3C(=O)N(Cc4ccccc4)C(=O)[C@@H]3[C@](Cc3ccccc3)(C1=O)N2C(=O)c1ccc(Br)cc1 ?
TDP1 cell noCPT: inconclusive; uPA surface inh: -1%; DT40 TDP1 CPT: -7%

How did Cc1ccc(S(=O)(=O)N2CCOCC2)cc1NC(=O)COC(=O)c1ccc2c(c1)OCO2 do in these assays?
TDP1 cell noCPT: -14%; miR-21 reporter: 1%; uPA surface inh: 2%; TDP1 block: -3%; DT40 TDP1 CPT: -21%

How did N#Cc1c(NC(=O)C2CC(c3c(F)cccc3Cl)=NO2)sc2c1CCC2 (configuration not stated) do in these assays?
TDP1 cell noCPT: 0.21µM*; miR-21 reporter: -41%; uPA surface inh: 0%; TDP1 block: 3%; DT40 TDP1 CPT: inconclusive

What do the screens show for `Cc1nnc(SCC(=O)c2ccc(Cl)cc2)n(N)c1=O`?
TDP1 cell noCPT: -11%; miR-21 reporter: -59%; uPA surface inh: 0%; TDP1 block: -4%; DT40 TDP1 CPT: -9%

What do the screens show for `CC(C)CCC(O)(c1ccccc1)C(CN1CCOCC1)c1ccccc1` (configuration not stated)?
TDP1 cell noCPT: 16µM*; miR-21 reporter: 15%; uPA surface inh: 3%; DT40 TDP1 CPT: 18µM*

What do the screens show for `COc1ccc(NC(=O)C[C@H]2C(=O)N(Cc3cccnc3)C[C@@H]2Cc2ccccc2)cc1`?
TDP1 cell noCPT: -22%; DT40 TDP1 CPT: -18%

How did CCC(CO)Oc1cc(NCc2ccccc2O)c2ncn(C(C)C)c2c1 (configuration not stated) do in these assays?
TDP1 cell noCPT: 18µM*; uPA surface inh: 10%; TDP1 block: 7%; DT40 TDP1 CPT: 15µM*

Results for Cc1c(CCNC(=O)c2ccc(Br)o2)sc2nc(-c3ccc(Cl)cc3)nn12 ?
TDP1 cell noCPT: 23µM*; miR-21 reporter: 16%; TDP1 block: 3%; DT40 TDP1 CPT: 18µM*

What do the screens show for `O=C(N/N=C\c1ccccc1O)c1ccccc1O`?
TDP1 cell noCPT: 0.53µM*; TDP1 block: 32µM*; DT40 TDP1 CPT: 0.53µM*

How did CCCCCCCCN1C(=O)[C@H](CC(=O)NCC2CCCCC2)C[C@@]2(C(=O)OCC)CCCC=C12 do in these assays?
TDP1 cell noCPT: 18µM*; DT40 TDP1 CPT: 21µM*

What do the screens show for `O=Cc1cccc(Oc2ncccn2)c1`?
TDP1 cell noCPT: 1%; miR-21 reporter: 0%; uPA surface inh: 0%; TDP1 block: 0%; DT40 TDP1 CPT: 1%

Results for CN(C)c1cccc(-c2nnc(SCC(=O)NCc3ccco3)n2C)c1 ?
TDP1 cell noCPT: 0%; DT40 TDP1 CPT: -10%

Results for CCC(C)COC(c1ccccc1)(c1ccccc1)C(Oc1nc(C)cc(C)n1)C(=O)O (configuration not stated) ?
TDP1 cell noCPT: -10%; miR-21 reporter: 18%; uPA surface inh: 0%; TDP1 block: 6%; DT40 TDP1 CPT: -4%
